# Data from PubChem BioAssay AID651692 (Broad Institute, 2012).
# Potency and affinity values are given separately. Calls of active or inactive are those of the source.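 The calls were made as follows: active = fitted half-maximal concentration for loss of cell signal no higher than twice the top valid tested concentration; inconclusive = flat curve at 30 to 70% inhibition, or poor fit; inactive = flat within 30%, signal rise, or potency above limit.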
# Assay: MDA-MB-231 cell growth inhibition, dose response, cytotoxicity control for RAD54 inhibitor project, CellTiter-Glo luminescence, cherry-pick (AID 651692);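 also: more negative values mean stronger loss of viable cell signal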
# Conditions: MDA-MB-231 viability, 24 h; series mostly up to 26 µM
row,Compound,outcome
1,COc1ccccc1Nc1nc(NCC2CCCO2)c2ccccc2n1 (stereo not given),inactive
2,Nc1cc2ccncc2c2ccccc12,inactive
3,OCCN1CCN(c2ncnc3c2sc2nc(N4CCOCC4)c4c(c23)CCC4)CC1,inactive
4,CCN1CCN(c2cc(C)c3cc(NC(=S)N4CC(C)CC(C)C4)ccc3n2)CC1 (stereo not given),inactive
5,CN(C)CCCNc1c2ccccc2nc2ccccc12,inactive
6,Cc1ccc2oc(=O)c3cc(C(=O)NCCCN4C(C)CCCC4C)sc3c2c1 (stereo not given),inactive
7,CCCCN(CC)CCCNC(=S)Nc1ccc2nc(N3CCN(CC)CC3)cc(C)c2c1,inactive
8,COc1ccccc1C1=NOC(Cn2c(NCCCO)nc3c2c(=O)n(C)c(=O)n3C)C1 (stereo not given),inactive
9,O=C(NCCCN1CCOCC1)c1cnn2c(-c3ccccc3)cc(-c3ccccc3)nc12,inactive
10,Nc1ccc(-c2nc3c(ccc4ccccc43)[nH]2)cc1,inactive
11,Cc1nc2oc3c(=O)[nH]cnc3c2c2c1COC(C)(C)C2,inactive
12,CCOC(=O)c1cnc2c(C)c(Cl)ccc2c1NCCCN1CCOCC1,inactive
13,CN(C)CCCNc1c2c(nc3ccccc13)CCC2,inactive
14,Cc1cc(Nc2ccc3c(c2)OCCO3)c2cccc(C)c2n1,inactive
15,CCn1cc(C(=O)NCCN(C)C)c(=O)c2cc(F)c(N3CCN(C)CC3)cc21,inactive
16,CN(C)CCc1cc2c(c3c1ccc1ccccc13)OCO2,inactive
17,CCCN1CCN(CCCNC(=S)Nc2ccc3nc(N4CCN(CC)CC4)cc(C)c3c2)CC1,inactive
18,CCN(CC)CCNC(=O)c1cc2c(=O)n(C)c3ccccc3c2n1C,inactive
19,c1ccc(-c2nnc(SCc3nc4ccccc4[nH]3)o2)cc1,inactive
20,CCOC(=O)c1cnc2ccc(C)cc2c1NCCN1CCOCC1,inactive
